A selection: hits, their analogues and other compounds. The true share with any hit is near 18%.
LDHA inh = qHTS assay for inhibitors of human lactate dehydrogenase | L-lactate dehydrogenase A chain (Homo sapiens), P00338 | purified LDHA, NADH/diaphorase-resazurin fluorescence; active compounds read low | activity change, % (values are at about 110 or 230 µM) | 480,000 tested, 0.15% active; in the data active = activity change below about -30%; inconclusive = mostly about -25% to -30%;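 note: plate controls were DMSO wells for no effect and wells without enzyme for full effect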
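Enzyme activity of human lactate dehydrogenase 5 (2 nM; 0.06 mM NADH, 0.2 mM pyruvate, 5 min, RT) is measured via a resazurin/diaphorase fluorescence readout of residual NADH.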
DT40 TDP1 CPT = qHTS for Inhibitors of human tyrosyl-DNA phosphodiesterase 1 (TDP1): qHTS in cells in presence of CPT. chicken DT40 Tdp1-/-;hTDP1 cells + 20 nM CPT, ATP luminescence, 48 h. Potency, µM (titrated, usually from 46.2 µM), inactives show top-dose activity change, negative = growth inhibition, most hits filed as inhibitors. 420,000 tested, 12% active. AID 686979, 2013; note: potency is the fitted concentration of half-maximal effect; nearly all actives have a fitted effect of over 55% in size
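Cell growth measured by CellTiter-Glo luminescence after a minimum 48 h, 37 C compound exposure with 20 nM CPT in Tdp1-knockout DT40 cells stably expressing hTDP1, seeded 400/well; qHTS titration format.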
Gal4-VP16 FLuc = VP16 counterscreen qHTS for inhibitors of ROR gamma transcriptional activity; Drosophila S2 Gal4-VP16 UAS-luciferase, luminescence, 20 h; Potency, µM (titrated, usually from 53.6 µM), for inactives: top-dose activity, negative = inhibition, most hits filed as inhibitors; 310,000 tested, 3.5% active;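 note: Gal4-VP16 expression switched on by copper sulfate through the metallothionein promoter; potency is the fitted concentration of half-maximal effect; nearly all actives have a fitted effect of over 50% in size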
TDP1 cell noCPT = qHTS for Inhibitors of human tyrosyl-DNA phosphodiesterase 1 (TDP1): qHTS in cells in absence of CPT | DT40 Tdp1-/- hTDP1 cells, no CPT, ATP luminescence, 48 h | Potency, µM (top dose mostly 46.2 µM), for the others: top-dose activity change, negative = growth inhibition, hits mostly inhibitors | 420,000 tested, 15% active; note: potency is the fitted concentration of half-maximal effect; nearly all actives have a fitted effect of over 55% in size
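Camptothecin absent (DMSO only). Human TDP1-complemented DT40 knockout cells, 400 cells/well, 37 °C for minimum 48 hr; ATP measured via CellTiter-Glo, 30 min dark incubation, luminescence.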
IL1B secr inh = qHTS for Inhibitors of Inflammasome Signaling: IL-1-beta AlphaLISA Primary Screen | THP-1 LPS/ATP IL-1B secretion, AlphaLISA, 16 h; active compounds read low | activity change, % at 57.5 µM | 360,000 tested, 4.7% active | AID 743279, 2014; in the data active = activity change below about -50%; inconclusive = mostly about -30% to -49%
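THP-1 cells pretreated 1 hr with compounds (up to 57.5 uM final), then stimulated with LPS (250 ng/mL final) plus ATP (1.25 mM final); secreted IL-1B measured by AlphaLISA after 16 hr, decreased signal indicating inhibition.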
RORgamma inh = qHTS for inhibitors of ROR gamma transcriptional activity; Potency, µM (top dose mostly 53.6 µM), inactives show top-dose activity change, negative = inhibition, usual class: inhibitors; Nuclear receptor ROR-gamma (Mus musculus), P51450; 310,000 tested, 5.4% active; Drosophila S2 Gal4-RORgamma UAS-luciferase reporter, 20 h; note: potency is the fitted concentration of half-maximal effect; nearly all actives have a fitted effect of over 60% in size
Target sequence (P51450 whole entry, looked up, the tested form may be a part): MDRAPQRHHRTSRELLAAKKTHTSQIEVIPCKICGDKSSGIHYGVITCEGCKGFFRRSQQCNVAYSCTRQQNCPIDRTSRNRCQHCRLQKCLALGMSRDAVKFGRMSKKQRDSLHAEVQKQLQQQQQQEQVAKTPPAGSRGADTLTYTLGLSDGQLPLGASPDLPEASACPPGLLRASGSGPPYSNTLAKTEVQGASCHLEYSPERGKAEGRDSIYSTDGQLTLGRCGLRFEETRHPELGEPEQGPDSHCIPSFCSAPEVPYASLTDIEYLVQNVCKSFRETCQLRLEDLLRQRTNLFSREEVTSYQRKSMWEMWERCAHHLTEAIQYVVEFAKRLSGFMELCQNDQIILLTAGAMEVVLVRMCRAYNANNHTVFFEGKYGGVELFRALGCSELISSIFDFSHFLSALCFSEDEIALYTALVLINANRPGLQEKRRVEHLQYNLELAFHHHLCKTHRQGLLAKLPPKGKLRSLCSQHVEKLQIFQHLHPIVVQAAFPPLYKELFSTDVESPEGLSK
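Luminescence from a UAS-regulated Photinus luciferase reporter in stably transfected Drosophila Schneider cells is measured; decreased signal marks ROR gamma inhibition. Fusion expression is induced by 700 uM copper sulfate for 20 hr.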
The depositor's hits bear a star; ? = inconclusive; / = not tested or not shown. Unless noted, calls come from the whole dose curve; as a rule, active = well fitted curve in the direction sought with a large enough effect; inconclusive = small, poorly fitted or top-dose-only effect, or another doubt; inactive = no such curve, though single readings can be large; an effect the other way counts as inactive or inconclusive. Unless noted, % is set by controls: 0 for no effect and ±100 for the full control effect.

SMILES | LDHA inh | DT40 TDP1 CPT | Gal4-VP16 FLuc | TDP1 cell noCPT | IL1B secr inh | RORgamma inh
COc1ccc(-c2nc3ccccc3n2OC(C)C(=O)O)cc1 (configuration not stated) | -10 | -6% | -15% | -19% | 5 | -16%
CCOc1cccc(/C=N/NC(=O)c2cc(-c3cccn3C)n[nH]2)c1O | 3 | 5.8µM* | 5µM* | 9.2µM* | 118 | 2.8µM*
CC(C)(C)C1CCC(=C(C#N)C(N)=O)CC1 (configuration not stated) | -17 | / | / | / | / | /
O=C(CNC(=O)c1ccccc1F)NCCN1C(=O)S/C(=C\c2ccccc2Cl)C1=O | -2 | -26% | ? | ? | 6 | -1%
COCCNc1nc(NCc2ccccc2OC)c2sccc2n1 | -19 | 23µM* | / | 16µM* | -25 | /
CCCC[C@@H]1CNC(=O)C(=O)N1CCc1cc(C(F)(F)F)cc(C(F)(F)F)c1 | 1 | -29% | -4% | ? | -5 | 1%
Cc1ccc(SC(C)C(=O)Nc2ccc(C)cc2C)cc1 (configuration not stated) | 12 | / | / | / | / | /
Cc1ccc(-c2cc(C(=O)Nc3c(C)n(C)n(-c4ccccc4)c3=O)no2)cc1C | 12 | / | / | / | / | /
Cc1cccc(N2C(N)=NC(N)=NC23CCCCC3)c1 | -2 | 16µM* | -1% | 12µM* | 15 | -12%
CCC(C)C(=O)Nc1cc(S(=O)(=O)N(CC)CC)ccc1N1CCOCC1 (configuration not stated) | 4 | / | / | / | / | /
CCN(CC)c1nn2c(=O)c(C(=O)NCc3cccc(C)c3)cnc2s1 | -9 | ? | / | 16µM* | / | /
Cc1cccc(C(=O)OCC(=O)NNC(=O)c2cccs2)c1O | -2 | 12% | / | 2% | 4 | /
COc1cc(OC)c(NC(=O)c2ncoc2-c2ccc(C)o2)cc1Cl | 3 | / | / | / | / | /
S=C(Nc1ccccc1Cl)N1CCCC(c2ccccc2)=N1 | 2 | ? | 1% | 29µM* | / | -20%
Cc1ccc(S(=O)(=O)c2cc3c(=O)n4ccccc4nc3n(CCCN3CCOCC3)c2=N)cc1C | -5 | ? | -8% | 7% | -72* | 2%
O=C(O)/C(=C\C=C\c1ccco1)NC(=O)c1ccccc1 | 9 | / | / | / | / | /
CC(C)CC1(C)N=C(c2ccccc2)C(=S)N1 (configuration not stated) | 5 | -18% | 2.8µM* | ? | -11 | 2.8µM*
C(/Oc1ccccc1)=C1\Nn2c(nnc2-c2cc(-c3ccccc3)n[nH]2)S1 | -2 | 7.1µM* | / | 20µM* | / | /
CCOC(=O)c1c(NC(=O)C2COc3ccccc3O2)sc2c1CC(C)(C)NC2(C)C (configuration not stated) | 2 | 13µM* | ? | 12µM* | ? | ?
Fc1ccccc1Nc1nc(NCc2ccco2)nc(N2CCOCC2)n1 | -11 | ? | 4% | -19% | -13 | 10%
Cc1ccc(Nc2nnc(-c3ccc(C)c(S(=O)(=O)N4CCN(C)CC4)c3)c3ccccc23)c(C)c1 | -2 | 7.3µM* | / | 6.5µM* | / | /
Cc1ccc(Cc2cnc(NC(=O)C3=NCCN3)s2)cc1 | / | / | 3% | / | / | 14%
Cc1cc(Cl)cc(Cl)c1CNc1c([N+](=O)[O-])c(=O)oc2ccccc12 | -3 | ? | -12% | 16µM* | 11 | 24%
Cc1cccc(CNc2nc(-c3c(C)noc3C)nc3ccccc23)c1 | / | ? | -22% | ? | / | -6%
O=C(Nc1ccccc1N1CCOCC1)C1=NN(C2CCS(=O)(=O)C2)C(=O)CC1 (configuration not stated) | -4 | / | / | / | / | /
SMILES | LDHA inh | DT40 TDP1 CPT | Gal4-VP16 FLuc | TDP1 cell noCPT | IL1B secr inh | RORgamma inh
COc1ccc(Cl)cc1Nc1ncnc2c1nc1n2CCCC1 | -15 | 12µM* | / | 16µM* | / | /
COc1cc(NS(C)(=O)=O)ccc1Cc1c2ccccc2nc2ccccc12 | / | 0.082µM* | -14% | 0.16µM* | / | -17%
C[C@H](NC(=O)OC(C)(C)C)c1nnc(SCC(=O)c2ccc(Cl)cc2)o1 | -2 | 16µM* | -29% | 21µM* | 12 | ?
CCOC(=O)N1CCN(C(=O)CN(c2cc(Cl)ccc2Cl)S(C)(=O)=O)CC1 | 9 | / | / | / | / | /
Cc1ccc(Cc2c(-c3cccc(Br)c3)nc3ccc(Cl)cn23)cc1 | -4 | ? | / | 18µM* | 18 | /
CC(C)(C)c1ccccc1NC(=O)Nc1nc(C(N)Cc2ccc(F)cc2)cs1 (configuration not stated) | 0 | ? | / | 21µM* | -53* | /
O=C1[C@H](Cc2ccccc2)NCC=CC[C@@H](c2ccc(Cl)cc2)N1Cc1ccc(Cl)cc1 | 2 | ? | / | ? | -60* | /
CCOc1ccccc1NC(=O)Nc1cc(C(=O)NCc2ccc(C)cc2)ccc1N1CCCC1 | -4 | 8.2µM* | / | 8.2µM* | / | /
Cc1ccc(-c2nc(SCC(=O)NCC3CCCO3)c(-c3ccc(C)cc3)[nH]2)cc1 (configuration not stated) | -10 | ? | 1% | ? | -23 | 15%
CC(C)CCn1nc(C(=O)OCC(=O)NC23CC4CC(CC(C4)C2)C3)c2ccccc2c1=O | 12 | / | / | / | / | /
Nc1c(N(Cc2ccccc2)C(=O)COc2ccc([N+](=O)[O-])cc2)c(=O)[nH]c(=O)n1Cc1ccccc1 | -5 | 5.8µM* | / | ? | 42 | /
Cc1nc(NC(=O)c2ccccc2)sc1Cc1ccc2c(c1)OCO2 | -4 | ? | ? | ? | -13 | 13µM*
CCN(CC)S(=O)(=O)c1cccc(NC(=O)CNc2cccc(S(=O)(=O)N3CCCC3)c2)c1 | -8 | 1µM* | 0.71µM* | 1.2µM* | -9 | -35%
CCn1c(N2CCN(C(=S)NCCc3ccccc3)CC2)nc2ccccc21 | -13 | ? | 9% | 26µM* | ? | 0%
Cc1ccc(F)cc1NC(=S)NCCc1ccccc1 | -8 | ? | -92% | 26µM* | -15 | ?

Screening results: PubChem, National Center for Advancing Translational Sciences (NCATS)
